HTT aggregate: qHTS Multiplex Assay to Identify Dual Action Probes in a Cell Model of Huntington: Aggregate Formation (GFP). PC12 HttQ103-GFP aggregates, Acumen cytometry, 40 h. Potency, µM (titrated, usually from 46.1 µM), inactives show top-dose activity change, negative = inhibition, actives largely listed as inhibitors. 220,000 compounds, 1.1% hits. AID 1688, 2009; also: potency is read from the fitted curve at half-maximal effect; % is scaled to controls: 0 for no effect and ±100 for the full control effect; nearly all actives have a fitted effect of over 60% in size
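Compounds (qHTS titration) were added to PC12 cells expressing an ecdysone-driven HTT exon 1 Q103–GFP fusion after induction with 100 nM tebufenozide. Aggregate formation was measured as GFP objects in cell lysates.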
PNC inhibitor: High Content Assay for Compounds that inhibit the Assembly of the Perinucleolar Compartment; PC3M PTB-GFP, PNC prevalence imaging, 16 h; active compounds read low; activity change (PNC), negative = inhibition, % at 10 µM; 140,000 compounds, 3.1% hits; AID 2417, 2010;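 active = readout at or below -70, meaning at least 70% loss of cells showing the perinucleolar compartment, a nuclear body marking cancer cells; inconclusive = readout between -30 and a set limit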;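 also: plate controls were DMSO wells for no effect and camptothecin positive control wells for full effect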
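Compounds are pinned in duplicate onto adhered PC3M cells stably expressing GFP-tagged PTB and incubated 16 h at 37 C. Cells are then fixed, nuclei stained with Hoechst, and PNC-positive cells counted.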
HPGD block: qHTS Assay for Inhibitors of HPGD (15-Hydroxyprostaglandin Dehydrogenase); purified HPGD, NADH fluorescence kinetic, PGE2 substrate; Potency, µM, for inactives: at the top dose activity change, negative = inhibition, most hits filed as inhibitors; 15-hydroxyprostaglandin dehydrogenase [NAD(+)] (Homo sapiens), P15428; 150,000 compounds, 4.3% hits; active = well fitted inhibition curve with a large enough effect, not every such curve was filed as active; inconclusive = small, poorly fitted or top-dose-only effect, or another doubt; inactive = no such curve, though single readings can be large or run the other way; also: potency is read from the fitted curve at half-maximal effect; % is scaled to controls: 0 for no effect and ±100 for the full control effect
Target sequence (P15428 whole entry, looked up): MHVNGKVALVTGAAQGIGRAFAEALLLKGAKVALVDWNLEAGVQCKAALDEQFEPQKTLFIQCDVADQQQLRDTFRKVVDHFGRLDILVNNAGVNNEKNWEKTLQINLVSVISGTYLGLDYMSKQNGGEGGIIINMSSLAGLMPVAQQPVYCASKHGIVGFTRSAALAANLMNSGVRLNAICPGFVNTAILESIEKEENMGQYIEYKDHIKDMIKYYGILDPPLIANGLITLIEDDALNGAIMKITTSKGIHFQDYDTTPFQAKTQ
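20 nM HPGD preincubated 15 min at room temperature with compound in 50 mM Tris-HCl pH 8, 0.01% Tween 20. Started with 1 mM NAD+ and 30 uM prostaglandin E2; NADH fluorescence (360/450 nm) read 5 times over 30-s intervals, last minus first.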
HTT ATP protect: qHTS Multiplex Assay to Identify Dual Action Probes in a Cell Model of Huntington: Cytoprotection (ATP); PC12 HTT-Q103 induced, cytoprotection, ATP luminescence, 40 h; Potency, µM (doses to about 56.4 µM), for the others: cytoprotection (ATP increase), hits mostly activators; 230,000 compounds, 0.14% hits; AID 1471, 2008; also: potency is read from the fitted curve at half-maximal effect; % of control where 0% means no effect; nearly all actives have a fitted effect of over 45% in size
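PC12 cells stably carrying ecdysone-inducible Htt exon 1 (Q103)–GFP were induced with 100 nM tebufenozide (final) alongside library compounds in a dose series. Cytoprotection was scored as retained ATP by ATPlite luminescence.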
CBFb RUNX1 block: qHTS Assay for Compounds Blocking the Interaction Between CBF-beta and RUNX1 for the Treatment of Acute Myeloid Leukemia; AID 1477, 2009; Potency, µM (series often up to 59.8 µM), inactives show at the top dose activity, negative = inhibition, actives largely listed as inhibitors; AlphaScreen CBFb-His/RUNX1-biotin binding, biochemical; 230,000 tested, under 10 active; Runt-related transcription factor 1 (Homo sapiens) + Core-binding factor subunit beta …; also: % of control where 0% means no effect
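Compounds were screened at multiple concentrations against a preformed CBF-beta(His)/RUNX1(biotin) complex (30 nM of each) for 15 min at room temperature, followed by 90 min with nickel and streptavidin beads and AlphaScreen reading.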
ALDH1A1 inh: qHTS Assay for Inhibitors of Aldehyde Dehydrogenase 1 (ALDH1A1); 220,000 compounds, 7.3% hits; Aldehyde dehydrogenase 1A1 (Homo sapiens), P00352; Potency, µM (titrated, usually from 75.3 µM), inactives show at the top dose activity, negative = inhibition, most hits filed as inhibitors; Purified ALDH1A1, NADH fluorescence, propionaldehyde substrate; active = well fitted inhibition curve with a large enough effect, not every such curve was filed as active; inconclusive = small, poorly fitted or top-dose-only effect, or another doubt; inactive = no such curve, though single readings can be large or run the other way;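 also: potency is read from the fitted curve at half-maximal effect; plate controls were no enzyme wells and a reference inhibitor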
* marks the source's active call; other numbers are inactive results; [ ] = another dose, or the depositor's remark. An excerpt weighted towards active compounds, which were near 11% of everything screened. Unless noted, calls follow the shape of the dose curve; as a rule, active = well fitted curve in the direction sought with a large enough effect; inconclusive = small, poorly fitted or top-dose-only effect, or another doubt; inactive = no such curve, though single readings can be large; an effect the other way counts as inactive or inconclusive.

For COc1ccc(C2CC(=O)C(C=NCCN3CCN(C(=S)Nc4ccccc4)CC3)=C(O)C2)cc1OC (configuration not stated) the results were HTT aggregate -12%, HTT ATP protect -25%, CBFb RUNX1 block 4% and ALDH1A1 inh 8%.
Screening NC[C@](O)(CS(=O)(=O)O)c1ccc(Cl)cc1 returned HPGD block -10%, HTT ATP protect inconclusive, CBFb RUNX1 block -2%[21.7 µM] and ALDH1A1 inh 6%.
C=CCn1c(SCC(N)=O)nc2scc(-c3ccc(C)o3)c2c1=O was read as HTT aggregate -6%, HTT ATP protect -11%, CBFb RUNX1 block 11% and ALDH1A1 inh 10µM*.
Clc1ccc(-c2n[nH]c3c2CCCC3)cc1 was read as HTT aggregate -13%, HTT ATP protect -31%, CBFb RUNX1 block 16% and ALDH1A1 inh 4%.
Screening CC1=C(C(=O)Nc2ccccn2)C(c2ccccc2Cl)NC(=S)N1 (configuration not stated) returned HTT aggregate 24%, CBFb RUNX1 block 5% and ALDH1A1 inh 2.5µM*.
`COC(=O)C(CCCCNC(=O)OCc1ccccc1)NC(=O)CN` (configuration not stated) gave HTT aggregate -1%, PNC inhibitor 29, HPGD block -3%, HTT ATP protect -2%, CBFb RUNX1 block 5% and ALDH1A1 inh 28µM*.
For CN(C)CCN(C(=O)c1ccccc1Cl)c1nc2c(Cl)cccc2s1 the results were HTT aggregate inconclusive, PNC inhibitor -15, HPGD block -20%, HTT ATP protect -17%[10 µM], CBFb RUNX1 block -5% and ALDH1A1 inh 32µM*.
For O=C(Nc1ccc(N2CCCCC2)c(Cl)c1)c1ncn[nH]1 the results were HTT aggregate 13%, PNC inhibitor inconclusive, HPGD block 13µM*, HTT ATP protect -3%, CBFb RUNX1 block 5% and ALDH1A1 inh -6%.
Screening COc1cc([C@@H]2Oc3cc([C@H]4Oc5cc(O)cc(O)c5C(=O)[C@H]4O)ccc3O[C@H]2CO)ccc1O returned HPGD block 35µM*, HTT ATP protect 19%[1.9 µM], CBFb RUNX1 block 1%[21.7 µM] and ALDH1A1 inh inconclusive.
For CCOC(=O)c1ccc(N2C(=O)C3C(/C=C/c4ccccc4)OC4(C(=O)c5ccccc5C4=O)C3C2=O)cc1 (configuration not stated) the results were HTT aggregate -5%, PNC inhibitor 0, HPGD block -11%, CBFb RUNX1 block 3% and ALDH1A1 inh 7%.
For Cc1cccc(/C(N)=N/OC(=O)c2ccc(Cl)cc2Cl)c1 the results were HTT aggregate -15%, PNC inhibitor -2, HPGD block 16µM*, HTT ATP protect 11%[0.074 µM], CBFb RUNX1 block 9% and ALDH1A1 inh 9%.
Screening CC#CCN1c2ccccc2[C@]23C[C@@H](C(=O)OC)N(C(=O)COCc4ccccc4)C2=NC(C(=O)OC)=C(C(=O)OC)[C@H]13 returned HPGD block 4%, HTT ATP protect -6%[10 µM], CBFb RUNX1 block 9%[13.1 µM] and ALDH1A1 inh 10%[13.5 µM].
`Cc1cccc(NC(=O)/C(C#N)=C\c2cc(C)n(-c3ccc(C(=O)O)cc3)c2C)c1` gave HTT aggregate -8%[9.22 µM], HTT ATP protect 1%[10 µM], CBFb RUNX1 block -16% and ALDH1A1 inh 3.2µM*.
`CCCCC(CC)COCC1CO1` (configuration not stated) gave HPGD block -7%, HTT ATP protect 4%, CBFb RUNX1 block 5%[21.7 µM] and ALDH1A1 inh 13µM*.
For C=CCN1C(=O)/C(=C/C=C2/N(CC)c3ccc(S(=O)(=O)N(C)C)cc3N2CC)SC1=S the results were HTT aggregate -9%, HTT ATP protect -44%, CBFb RUNX1 block -20% and ALDH1A1 inh 2.8µM*.
For O=C(NNC(=S)Nc1cccc2ccccc12)c1cccc(Br)c1 the results were HTT aggregate -26%, PNC inhibitor inconclusive, HPGD block -20%, HTT ATP protect 1%, CBFb RUNX1 block -11% and ALDH1A1 inh 4.5µM*.
Screening CC(C)CN1CC[C@@]2(CCCN(C(=O)c3csnn3)C2)C1 returned HPGD block -7%, HTT ATP protect inconclusive and ALDH1A1 inh -3%.
Cc1ccc(CNC(=O)C2CCCN(S(=O)(=O)c3cccnc3)C2)cc1 (configuration not stated) was read as HTT aggregate -22%, PNC inhibitor inconclusive, HPGD block 1%, HTT ATP protect 7%, CBFb RUNX1 block 4% and ALDH1A1 inh 2%.
Screening COc1cccc(NC(=O)Cc2nnc(SCCOc3ccccc3)n2C)c1 returned HTT aggregate -5%, PNC inhibitor 8, HPGD block -3%, HTT ATP protect -1%[0.074 µM], CBFb RUNX1 block 3% and ALDH1A1 inh -11%.
COC(=O)NC(c1cccc(F)c1)[C@]1(C(C)=O)CCCC1=O (some centres not stated) was read as HTT ATP protect -7%[10 µM], CBFb RUNX1 block 4%[13.1 µM] and ALDH1A1 inh 0%[13.5 µM].
Screening COc1ccc(NC(=S)NCCCCCC(=O)C[N+](=O)[O-])cc1 returned HTT aggregate -12%, HTT ATP protect -29%, CBFb RUNX1 block -8% and ALDH1A1 inh 2.5µM*.
`O=C(c1csnn1)N1CCC2(CC1)CCN(c1ccccn1)CC2` gave HPGD block -23%, HTT ATP protect -50% and ALDH1A1 inh inconclusive.
O=c1cc(-c2ccc(O)c(O)c2)oc2cc(OC3OC(CO)C(O)C(O)C3O)cc(O)c12 (configuration not stated) was read as HPGD block -1%, HTT ATP protect -30%[1.9 µM], CBFb RUNX1 block -21%[21.7 µM] and ALDH1A1 inh inconclusive.
`Cc1cc(Nc2ccc(C)c(C)c2)n2nc(C)nc2n1` gave HTT aggregate 16%, PNC inhibitor -20, HPGD block -26%, HTT ATP protect -12%, CBFb RUNX1 block 2% and ALDH1A1 inh inconclusive.
`COc1ccc(OC)c(NC(=O)CSCC(=O)O)c1` gave HTT aggregate -19%, PNC inhibitor 55, HPGD block -14%, HTT ATP protect -7%[10 µM], CBFb RUNX1 block -8% and ALDH1A1 inh 20µM*.
